From PubChem BioAssay AID1159580 (chemical genetic matrix, 2015)
Several values for one entry are separate records, joined by “and”; a condition that tells them apart may be missing. Equal entries are not always repeated. About 2,000 (36%) of roughly 5,500 compounds were called active. About 18% were inconclusive and are not listed. Rule as the data show it: active = normalized growth mostly below about 0.91 (no sharp cut-off); inconclusive = no clear call, values can overlap the other calls; inactive = mostly above about 0.92. This is one part of the list.

Assay: chemical genetic growth profiling, strain panel (AID 1159580);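 also: tested at 20 µM; growth read once vehicle control cultures reached saturation at 30 °C; 1 = growth at the plate median or of vehicle wells; lower values mean less growth of the strain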
Conditions: growth OD

Measured: normalized growth

COC(=O)C1=CCCN(C)C1
inactive: S. cerevisiae deletion strains, locus YKL068W, active compounds read low 0.996 | S. cerevisiae deletion strains, locus YKL085W, strain MDH1 (second series), active compounds read low 0.997 | S. cerevisiae deletion strains, locus YKL085W, strain MDH1, active compounds read low 0.997 | S. cerevisiae deletion strains, locus YKL160W, strain elf1, active compounds read low 1.03 | S. cerevisiae deletion strains, locus YKL190W, strain CNB1, active compounds read low 1 | S. cerevisiae deletion strains, locus YKR001C, strain vps1, active compounds read low 1.01 | S. cerevisiae deletion strains, locus YKR026C, strain gcn3, active compounds read low 1.01 | S. cerevisiae deletion strains, locus YKR091W, strain srl3, active compounds read low 1.01 | S. cerevisiae deletion strains, locus YLL001W, strain dnm1, active compounds read low 0.989 | S. cerevisiae deletion strains, locus YLL026W, active compounds read low 1.02 | S. cerevisiae deletion strains, locus YLL041C, strain sdh2, active compounds read low 0.991 | S. cerevisiae deletion strains, locus YLR027C, strain aat2, active compounds read low 1 | S. cerevisiae deletion strains, locus YLR039C, strain RIC1, active compounds read low 0.983 | S. cerevisiae deletion strains, locus YLR058C, strain SHM2, active compounds read low 0.973 | S. cerevisiae deletion strains, locus YLR102C, strain apc9, active compounds read low 1 | S. cerevisiae deletion strains, locus YLR113W, strain HOG1, active compounds read low 0.994 | S. cerevisiae deletion strains, locus YLR221C, strain rsa3, active compounds read low 0.992 | S. cerevisiae deletion strains, locus YLR258W, strain gsy2, active compounds read low 1.01 | S. cerevisiae deletion strains, locus YLR262C, strain YPT6 (second series), active compounds read low 0.986 | S. cerevisiae deletion strains, locus YLR262C, strain YPT6, active compounds read low 0.953 | S. cerevisiae deletion strains, locus YLR268W, strain sec22, active compounds read low 1 | S. cerevisiae deletion strains, locus YLR320W, strain mms22, active compounds read low 0.961 | S. cerevisiae deletion strains, locus YLR330W, strain CHS5, active compounds read low 0.991 | S. cerevisiae deletion strains, locus YLR342W, strain FKS1 (second series), active compounds read low 1.01 | S. cerevisiae deletion strains, locus YLR342W, strain FKS1, active compounds read low 0.995 | S. cerevisiae deletion strains, locus YLR357W, strain rsc2, active compounds read low 1.01 | S. cerevisiae deletion strains, locus YLR370C, strain arc18, active compounds read low 1 | S. cerevisiae deletion strains, locus YLR371W, strain rom2, active compounds read low 0.999 | S. cerevisiae deletion strains, locus YLR384C, strain iki3, active compounds read low 1.02 | S. cerevisiae deletion strains, locus YLR418C, strain cdc73, active compounds read low 1.02 | S. cerevisiae deletion strains, locus YML016C, strain PPZ1, active compounds read low 0.987 | S. cerevisiae deletion strains, locus YML032C, strain rad52, active compounds read low 0.983 | S. cerevisiae deletion strains, locus YML120C, strain ndi1, active compounds read low 1 | S. cerevisiae deletion strains, locus YML124C, strain tub3, active compounds read low 0.994 | S. cerevisiae deletion strains, locus YMR058W, strain fet3, active compounds read low 1.03 | S. cerevisiae deletion strains, locus YMR078C, strain ctf18, active compounds read low 0.996 | S. cerevisiae deletion strains, locus YMR125W, strain sto1, active compounds read low 1.02 | S. cerevisiae deletion strains, locus YMR129W, active compounds read low 1 | S. cerevisiae deletion strains, locus YMR205C, strain PFK2, active compounds read low 0.955 | S. cerevisiae deletion strains, locus YMR223W, strain ubp8, active compounds read low 0.981 | S. cerevisiae deletion strains, locus YMR231W, strain pep5, active compounds read low 1.01 | S. cerevisiae deletion strains, locus YMR263W, strain SAP30, active compounds read low 0.984 | S. cerevisiae deletion strains, locus YMR307W, strain GAS1, active compounds read low 1.01 and 0.99 | S. cerevisiae deletion strains, locus YNL067W, strain RPL9B, active compounds read low 0.979 | S. cerevisiae deletion strains, locus YNL071W, strain lat1, active compounds read low 1.01 | S. cerevisiae deletion strains, locus YNL128W, strain TEP1, active compounds read low 0.986 | S. cerevisiae deletion strains, locus YNL153C, strain GIM3, active compounds read low 0.983 | S. cerevisiae deletion strains, locus YNL175C, strain NOP13, active compounds read low 1.04 | S. cerevisiae deletion strains, locus YNL183C, strain NPR1, active compounds read low 0.953 | S. cerevisiae deletion strains, locus YNL197C, strain WHI3, active compounds read low 1 | S. cerevisiae deletion strains, locus YNL209W, strain ssb2, active compounds read low 1 | S. cerevisiae deletion strains, locus YNL224C, strain SQS1, active compounds read low 1 | S. cerevisiae deletion strains, locus YNL233W, strain BNI4, active compounds read low 0.99 | S. cerevisiae deletion strains, locus YNL248C, strain rpa49, active compounds read low 1.02 | S. cerevisiae deletion strains, locus YNL250W, strain rad50, active compounds read low 0.993 | S. cerevisiae deletion strains, locus YNL271C, strain bni1, active compounds read low 0.995 | S. cerevisiae deletion strains, locus YNL298W, strain CLA4, active compounds read low 1 | S. cerevisiae deletion strains, locus YNL307C, strain MCK1, active compounds read low 0.996 | S. cerevisiae deletion strains, locus YNL322C, strain KRE1 (second series), active compounds read low 1.03 | S. cerevisiae deletion strains, locus YNL322C, strain KRE1, active compounds read low 0.985 | S. cerevisiae deletion strains, locus YNR049C, strain mso1, active compounds read low 0.995 | S. cerevisiae deletion strains, locus YNR052C, strain pop2, active compounds read low 0.995 | S. cerevisiae deletion strains, locus YOL006C, strain TOP1, active compounds read low 0.981 | S. cerevisiae deletion strains, locus YOL012C, strain htz1 0.9 | S. cerevisiae deletion strains, locus YOL147C, strain pex11, active compounds read low 0.992 | S. cerevisiae deletion strains, locus YOR001W, strain rrp6, active compounds read low 0.971 | S. cerevisiae deletion strains, locus YOR061W, strain CKA2, active compounds read low 0.968 | S. cerevisiae deletion strains, locus YOR069W, strain VPS5, active compounds read low 0.997 | S. cerevisiae deletion strains, locus YOR070C, strain gyp1, active compounds read low 1.01 | S. cerevisiae deletion strains, locus YOR080W, strain dia2, active compounds read low 1 | S. cerevisiae deletion strains, locus YOR083W, strain WHI5 (second series), active compounds read low 1.02 | S. cerevisiae deletion strains, locus YOR083W, strain WHI5, active compounds read low 1.01 | S. cerevisiae deletion strains, locus YOR106W, strain vam3, active compounds read low 1.04 | S. cerevisiae deletion strains, locus YOR136W, strain idh2, active compounds read low 1 | S. cerevisiae deletion strains, locus YOR144C, strain elg1, active compounds read low 0.997 | S. cerevisiae deletion strains, locus YOR184W, strain ser1, active compounds read low 0.989 | S. cerevisiae deletion strains, locus YOR231W, strain MKK1, active compounds read low 0.994 | S. cerevisiae deletion strains, locus YOR265W, strain rbl2, active compounds read low 1 | S. cerevisiae deletion strains, locus YOR270C, strain vph1, active compounds read low 1.01 | S. cerevisiae deletion strains, locus YOR290C, strain snf2, active compounds read low 1.02 | S. cerevisiae deletion strains, locus YOR316C, strain cot1, active compounds read low 0.993 | S. cerevisiae deletion strains, locus YPL051W, strain arl3, active compounds read low 1.03 | S. cerevisiae deletion strains, locus YPL055C, strain LGE1, active compounds read low 0.977 and 1.03 | S. cerevisiae deletion strains, locus YPL078C, strain atp4, active compounds read low 1.03 | S. cerevisiae deletion strains, locus YPL106C, strain sse1, active compounds read low 1.04 | S. cerevisiae deletion strains, locus YPL240C, strain hsp82, active compounds read low 1 | S. cerevisiae deletion strains, locus YPL241C, strain CIN2, active compounds read low 0.994 | S. cerevisiae deletion strains, locus YPL256C, strain CLN2, active compounds read low 1 | S. cerevisiae deletion strains, locus YPR119W, strain clb2, active compounds read low 0.991 | S. cerevisiae deletion strains, locus YPR141C, strain kar3, active compounds read low 0.99 | S. cerevisiae deletion strains, locus YPR163C, strain tif3, active compounds read low 0.999 | S. cerevisiae deletion strains, locus YPR167C, strain met16, active compounds read low 1 | S. cerevisiae deletion strains, strain wtn01, active compounds read low 0.994 | S. cerevisiae strains, strain wild type, active compounds read low 0.993
